Assay results as given in the supplement of paper PMC13380429.

Tested on: Vero E6 infected with SARS-CoV-2
Assay: inhibition of SARS-CoV-2 cytopathic effect; higher = more antiviral protection, active = above 15
Details: 48 h

Measured: inhibition of SARS-CoV-2 cytopathic effect

NS(=O)(=O)C#Cc1ccccc1 [pifithrin-mu]
active: 10000 nM 22.5%
inactive: 1 nM 2.15% | 8.33 nM 5.91% | 100 nM 2.87% | 833.33 nM 4.85%

CC1(C)CC[C@]2(NC(=O)C(C)(F)F)CC[C@]3(C)[C@H](C(=O)C=C4[C@@]5(C)C=C(C#N)C(=O)C(C)(C)[C@@H]5CC[C@]43C)[C@@H]2C1 [Omaveloxolone (RTA-408)]
inactive: 1 nM 4.28% | 8.33 nM 6.39% | 100 nM 3.8% | 10000 nM -13.7%
active: 833.33 nM 17.2%

CNCc1ccc(-c2cc(-c3nc(-c4ccc(S(=O)(=O)C(C)C)cc4)cnc3N)on2)cc1
inactive: 1 nM 0.45% | 8.33 nM 3.25% | 100 nM 1.09%
active: 833.33 nM 24.5% | 10000 nM 25.2%

OC[C@H]1O[C@@H](c2ccc(F)c(Cc3cc4ccccc4s3)c2)[C@H](O)[C@@H](O)[C@@H]1O [ipragliflozin-L-proline]
inactive: 1 nM 0.82% | 8.33 nM -0.16% | 100 nM 0.41% | 833.33 nM 0.42% | 10000 nM 0.4%

CCCC(C)NC(=O)c1ccc(Cl)c(Cl)c1 (stereo not given)
inactive: 1 nM 1.38% | 8.33 nM 1.88% | 100 nM 1.26% | 833.33 nM -2.38% | 10000 nM -1.56%

O=C(/C=C/c1ccc2ccccc2n1)c1ccncc1
inactive: 1 nM -4.3% | 8.33 nM -0.71% | 100 nM -2.06% | 833.33 nM -1.46% | 10000 nM -3.51%

Cc1nnc(C(=O)NC(C)(C)c2nc(C(=O)NCc3ccc(F)cc3)c(O)c(=O)n2C)o1 [raltegravir]
inactive: 1 nM 3.09% | 8.33 nM -0.27% | 100 nM 2.75% | 833.33 nM 1.2% | 10000 nM 1.12%
